From PubChem BioAssay come the findings set out here.

A number with no mark means an inactive call. Activity calls are given as the source filed them.

The target of this assay is Luciferin 4-monooxygenase (Photinus pyralis) (UniProt P08659). As to the kind of experiment: inhibition of purified Photinus pyralis luciferase – biochemical, luminescence, purified enzyme, 2006 set, primary screen (AID 1141).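 Also: cell-free assay with purified firefly luciferase at 100 ng per well in PBS; test concentration not given here.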 The conditions noted are these: purified firefly luciferase, SteadyGlo luminescence, 30 min; higher = more signal, called active from +8 up or from −8 down.
Chain of Luciferin 4-monooxygenase (Photinus pyralis) (P08659 whole entry, looked up): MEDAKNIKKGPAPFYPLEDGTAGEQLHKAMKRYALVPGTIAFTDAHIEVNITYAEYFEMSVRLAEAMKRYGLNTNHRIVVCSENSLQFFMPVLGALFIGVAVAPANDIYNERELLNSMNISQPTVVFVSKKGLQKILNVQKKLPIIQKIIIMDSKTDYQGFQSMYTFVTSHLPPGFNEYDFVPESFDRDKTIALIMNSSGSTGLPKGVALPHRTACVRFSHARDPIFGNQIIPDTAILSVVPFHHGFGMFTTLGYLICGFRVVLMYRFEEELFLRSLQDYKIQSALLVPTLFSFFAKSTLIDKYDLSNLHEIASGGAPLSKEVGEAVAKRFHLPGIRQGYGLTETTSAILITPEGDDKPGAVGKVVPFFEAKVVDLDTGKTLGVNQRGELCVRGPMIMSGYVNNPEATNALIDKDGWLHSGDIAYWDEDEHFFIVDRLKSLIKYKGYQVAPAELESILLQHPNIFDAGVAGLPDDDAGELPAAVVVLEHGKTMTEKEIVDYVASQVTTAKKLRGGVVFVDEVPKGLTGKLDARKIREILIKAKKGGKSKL
As to `C=CCC(OC(C)=O)[C@@H]1[C@@H](N(Cc2cccc3ccccc23)C(=O)c2cccc3ccccc23)c2cc(OCCCO)ccc2N1C(=O)c1ccc2ccccc2n1` (stereo partly specified), the z-score is 1.01.

As to `COc1ccc(C(O)C2C=CC3C(=O)NC(=O)C3N2Nc2ccccn2)cc1OCc1ccccc1` (stereo unspecified), the z-score was 0.24. The same measure for `CCCN1C(=O)[C@@]2(CCC(=O)OC(C)(C)C)N=C(c3ccc(OCCCO)cc3)O[C@H]2c2ccccc21`: -2.45; for `COc1cccc(C(=O)O[C@H]2CC[C@]3(C)C4=C(CCC3C2(C)C)[C@]2(C)CC[C@H]([C@H](C)CCCC(C)C)[C@@]2(C)CC4)c1` (stereo partly specified): -0.843. `COc1cc2c(cc1OC)CN(C(=O)[C@@H]1[C@H]3C(=O)O[C@H](c4ccccc4)[C@H](c4ccccc4)N3[C@H](c3ccccc3OCCO)[C@@]13C(=O)Nc1ccc(C#CCNC(N)=O)cc13)CC2`: the z-score was -1.64. To `CN(C)CCCCNC(=O)[C@H]1C[C@H]2C(=O)N[C@@H](Cc3ccccc3)C(=O)N2[C@H]1c1ccc(O)cc1` belongs 0.999. To `COc1ccc(CCN2C(=O)[C@@]3(Cc4ccccc42)c2ccccc2C(=O)N(Cc2ccccc2Cl)[C@H]3c2ccc(CO)cc2)cc1` belongs -0.822. For `CCCCCCCCCCC(O)C1C=CC2C(=O)N(Cc3ccccc3)C(=O)C2N1n1cnnc1` (stereo unspecified), the z-score is 0.892. For `COCCOC(=O)N1C(=O)[C@@]2(c3cc(C#CCC(C(=O)OC)C(=O)OC)ccc31)[C@H](C(=O)N1CCN(c3ncccn3)CC1)[C@H]1C(=O)O[C@H](c3ccccc3)[C@H](c3ccccc3)N1[C@@H]2c1ccc(OCCO)cc1`, the z-score was -0.59. Turning to `C=C(COC)C(=O)CC[C@@H](OC(=O)c1cccnc1)c1ccc(CO)o1`, the z-score was -2.05.

For `C=C[C@@H](COC(C)=O)N(Cc1ccc([N+](=O)[O-])cc1)S(=O)(=O)c1ccc(Br)cc1`, the z-score is -1.19.

With `O=C1O[C@@H](c2ccccc2)[C@@H](c2ccccc2)N2[C@@H](c3ccc(O)cc3)[C@]3(C(=O)Nc4ccc(C#CC5(O)CCCCCC5)cc43)[C@@H](C(=O)N3CCCCCCC3)[C@H]12`, the z-score is -0.593. Regarding `COC(=O)C[C@@H]1C[C@H](C)[C@]2(O1)C(=O)N(Cc1ccccc1)c1ccc(NC(C)=O)cc12`, the z-score was 0.0257. To `CC(C)(C)N1CC=CC23O[C@@H]4C=CCOC(=O)[C@@H]4[C@H]2C(=O)N(CCCCCO)[C@@H]3C1=O` (stereo partly specified) belongs 0.107; to `C=CCN1C(=O)[C@]2(O[C@H](CCO)[C@@H]([Si](C)(C)c3ccc(OC)cc3)[C@@H]2C)c2cc(NC(=O)[C@H](C)O)ccc21`, -0.181; to `C=CC(=C)C1=CCO[C@@H]1[C@H]1CCCN1S(=O)(=O)c1ccccc1[N+](=O)[O-]`, 0.0352.

Take `COc1ccc(NN2C(C(O)c3ccc(OC)c(OCc4ccccc4)c3)C=CC3C(=O)N(C4CCCCC4)C(=O)C32)cc1` (stereo unspecified): the z-score was 1.16. On to `[N-]=[N+]=NCc1ccccc1[C@@H]1OC(c2ccc(OCCCO)cc2)=N[C@]1(Cc1ccccc1)C(=O)N1CCCCC1`, for which the z-score was -1.22. On to `CC(C)(C)N1CC=CC23O[C@@H]4/C=C\CCCOC(=O)C4[C@H]2C(=O)N(CCO)[C@@H]3C1=O` (stereo partly specified), for which the z-score was 0.885. For `O=C1O[C@H](c2ccccc2)[C@H](c2ccccc2)N2[C@H]1[C@@H](C(=O)O)[C@]1(C(=O)Nc3ccc(C#CC4=CCCCC4)cc31)[C@H]2c1ccc(OCCO)cc1`, the z-score was -9.5 (active). `COC(=O)C[C@H]1O[C@]2(C(=O)N(Cc3ccccc3)c3ccc(NC(C)=O)cc32)[C@@H](C)[C@@H]1[Si](C)(C)c1ccc(OC)cc1`: the z-score is 0.531. For the compound `CC(C)CNC(=O)[C@@H]1c2ccccc2C(=O)N(Cc2cc(C(F)(F)F)cc(C(F)(F)F)c2)[C@H]1c1ccc(CO)cc1`, the z-score is -0.975. Consider `COc1ccccc1CN1C(=O)c2ccccc2[C@@H](C(=O)NCCN2CCOCC2)[C@@H]1c1ccc(CO)cc1`, for which the z-score was 0.706.

`NCCCCCCNC(=O)[C@H]1C[C@H]2C(=O)NCC(=O)N2[C@H]1c1cccc(OCCO)c1`: the z-score is -1.7. `COCCOC(=O)N1C(=O)[C@@]2(c3ccccc31)[C@H](C(=O)NC[C@H](O)c1ccccc1)[C@H]1C(=O)O[C@H](c3ccccc3)[C@H](c3ccccc3)N1[C@@H]2c1ccc(OCCO)cc1`: the z-score was 0.888. Turning to `CC(C)N1CC=CC23O[C@@H]4C=CCOC(=O)[C@@H]4[C@H]2C(=O)N(CCO)[C@@H]3C1=O` (stereo partly specified), the z-score was -0.0322. The same measure for `COC(=O)[C@@]1(Cc2ccccc2)[C@H]2c3cc(C(=O)N4CCCC4)n(C)c3C[C@H]2CN1C(=O)c1ccccc1`: 0.271; for `O=C1[C@]2(CO)C=C(Br)[C@@H](C[C@@H]2c2ccccc2)[C@@]12CO2`: 0.969. As to `CCCCC(O)C1C=CC2C(=O)N(C3CCCCC3)C(=O)C2N1Nc1ccc(OC)cc1` (stereo unspecified), the z-score is 1.06. As to `COc1ccc(C(O)C2C=CC3C(=O)N(c4ccccc4)C(=O)C3N2Nc2ccc([N+](=O)[O-])cc2)cc1OCc1ccccc1` (stereo unspecified), the z-score was 1.42. Take `Cc1ccc(S[C@]2(C(=O)NCc3ccccc3)CC(=O)N(Cc3ccccc3)[C@@H]2c2ccc(CO)cc2)cc1`: the z-score is -0.627.

On to `C=C(COC)/C(=C/C[C@H](OC(=O)c1ccncc1)c1cccc(OCCO)c1)c1cc(C(=O)OC)ccc1OC`, for which the z-score was -1.04. As to `COC(=O)[C@@]1(Cc2ccccc2)[C@H]2c3cc(C(=O)N(C)C)n(Cc4cc(C)n(C)n4)c3C[C@H]2CN1C(=O)c1ccccc1`, the z-score is 0.887. As to `COC(=O)[C@@]1(Cc2ccccc2N=[N+]=[N-])COC(c2ccc(OCCCO)cc2)=N1`, the z-score is -1.93.

Take `CN1CCC(CCCO)=CC1c1ccc(CN2CCCC2)cc1` (stereo unspecified): the z-score was 0.536. Turning to `CC(=CC1CCCCC1)[C@@H](NC(=O)c1ccc(C(F)(F)F)cc1)c1ccc(-c2ccccc2)cc1`, the z-score was 1.25.
